# USP1-UAF1 inh – USP1/UAF1 (human) deubiquitinase inhibition; recombinant USP1/UAF1, Ub-Rhodamine cleavage fluorescence; Potency, µM (titrated, usually from 57.1 µM), for inactives: top-dose activity change, negative = inhibition, hits mostly inhibitors; 0.23% of 390,000 active; further: on the % scale 0 is the no-effect control and ±100 the full control effect; nearly all actives have a fitted effect of over 60% in size
#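 In this screen, compounds sit with the deubiquitinase complex (1nM) for 15 min at room temperature before Ub-Rho is added at 150nM final. Fluorescence rise is then followed for 6 reads every 60 seconds.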
# EPAC1 agonist – EPAC1 (human) agonism. EPAC1 agonist qHTS, biochemical assay; response scale: 100% = response to 6.5 mM cAMP. Potency, µM (highest dose often 154 µM), for the others: top-dose activation, actives largely listed as activators. 0.073% of 360,000 active. AID 720707; further: nearly all actives have a fitted effect of over 60% in size
#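 Nucleotide exchange assay: 100 nM EPAC1 with 250 nM Rap1B loaded with BODIPY-GDP and 50 uM GDP, room temperature. Fluorescence (480/540 nm) read every 5 min for 30 min; signal change normalized to 6.5 mM cAMP as full agonist.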
# EPAC2 antag – antagonists of human EPAC2; AID 720708; Q8WZA2; 0.18% of 360,000 active; Potency, µM (doses to about 114 µM), for the others: at the top dose activity, negative = inhibition, usual class: inhibitors; EPAC2 GEF exchange of Rap1B-BODIPY-GDP, fluorescence; further: on the % scale 0 is the no-effect control and ±100 the full control effect; nearly all actives have a fitted effect of over 45% in size
# EPAC2 agonist – activates human EPAC2 exchange factor; 0.079% of 360,000 active; Q8WZA2; EPAC2 activation, biochemical qHTS; response scale: 100% = 6.5 mM cAMP response; Potency, µM (titrated, usually from 154 µM), inactives show at the highest dose activation, most hits filed as activators; AID 720711; further: nearly all actives have a fitted effect of over 50% in size
#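 Readout is BODIPY fluorescence (480 nm excitation, 540 nm emission), which falls as labeled GDP is exchanged off Rap1B. EPAC2 at 100 nM acted on 250 nM RAP1B-BODIPY-GDP with 50 uM GDP present.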
# EPAC1 antagonist – EPAC1 (human) antagonism | 0.14% of 360,000 active | O95398 | EPAC1 GEF assay, Rap1b-BODIPY-GDP exchange fluorescence | AID 720709 | Potency, µM (highest dose often 115 µM), for the others: top-dose activity change, negative = inhibition, usual class: inhibitors;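 further: plate controls were vehicle for no effect and positive control for full effect; nearly all actives have a fitted effect of over 50% in size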
# Active calls of the source: *; i = inactive; ? = inconclusive; . = no result given. Rows were chosen to be rich in hits. Some 0.44% of all compounds tested hit in one or more screens of this group. The call rests on the fitted dose curve; in most records, active means well fitted curve in the direction sought with a large enough effect; inconclusive means small, poorly fitted or top-dose-only effect, or another doubt; inactive means no such curve, though single readings can be large; an effect the other way counts as inactive or inconclusive. Potency means the concentration at half of the fitted maximal effect.
SMILES,USP1-UAF1 inh,EPAC1 agonist,EPAC2 antag,EPAC2 agonist,EPAC1 antagonist
COc1cc(/C=C2/C(=N)N3C(=NC2=O)SN=C3S(C)(=O)=O)ccc1OS(=O)(=O)c1ccc(C)cc1,-22%,-4%,?,1%,50µM*
COc1ccc(S(=O)(=O)NCCc2cn3nc(C)c(C)nc3n2)cc1F,-25%,13%,0%,5%,5%
Cc1cccc2cc3c(N)c(C(=O)Nc4ccc(N5CCOCC5)cc4)sc3nc12,0%,14%,-1%,28%,-4%
CCN(CC)c1ccc(N)cc1,-32%,6%,-14%,9%,0%
Cc1cc(-c2ccccc2C(=O)O)on1,-11%,4%,1%,4%,7%
COc1ccccc1Cc1c(C2CCCCC2)nc2ccc(Br)cn12,.,7%,-6%,16%,-11%
COc1cc(S(=O)(=O)Nc2ccccc2C)ccc1Cl,-20%,-1%,28µM*,6%,10%
COc1cc(-c2cc(OC)c3c(C)oc(C)c3c(=O)c2)ccc1OC(=O)c1cccc(C)c1,-7%,.,.,.,.
O=c1oc2c(CN3CCCCC3)c(O)ccc2cc1-c1nc2ccccc2[nH]1,28µM*,22%,33%,30%,15%
COc1cccc(-c2ccc3ncnc(N(C)Cc4ccco4)c3c2)c1,.,5%,32µM*,11%,-12%
O=C(O)c1ccc(-c2ccc(/C=N/Nc3ccc([N+](=O)[O-])cc3)o2)cc1,13µM*,5%,-2%,3%,-24%
CN(CCOc1ccc(-c2ccn(S(=O)(=O)c3cccc4ccccc34)n2)cc1)c1ccccn1,-16%,4%,6%,2%,3%
C=CCN(CC=C)Cc1cc(=O)oc2cc(OC)c(Cl)cc12,.,-4%,32µM*,14%,-20%
C[C@H](CO)N1C[C@H](C)[C@@H](CN(C)C(=O)Nc2ccc(C(F)(F)F)cc2)Oc2c(NC(=O)Cc3ccccc3)cccc2C1=O,-20%,-16%,-11%,4%,-12%
CC(Oc1ccc(-c2nnco2)cc1)C(=O)N1CCOCC1 (stereo not drawn),-9%,32µM*,1%,-2%,-20%
O=c1cc(-c2ccccc2Cl)oc2cccc(O)c12,-24%,-10%,14%,-7%,6%
O=C1CC(c2ccccc2)=NN1c1nc(-c2ccccc2)cs1,-22%,-10%,2%,3%,?
Cc1ccc(C)c(S(=O)(=O)Nc2ccc(C(=O)NCC(c3ccco3)N(C)C)cc2)c1 (stereo not drawn),-17%,112µM*,7%,-6%,-11%
Cc1ccc(Oc2ccccc2NC(=O)CSCC(=O)Nc2cc(C)on2)cc1,-22%,112µM*,-7%,4%,-13%
COCCN(C(=O)CSc1nnc(-c2ccco2)n1C)c1c(N)n(CC(C)C)c(=O)[nH]c1=O,-11%,8%,1%,8%,-6%
CCOc1ccc2oc(C(=O)N(C)CC(=O)Nc3ccc(OCC)c(OCC)c3)c(C)c2c1,-15%,56µM*,-12%,-1%,-11%
O=C(NCc1cc(C(F)(F)F)ccc1Cl)c1cccc2c1C(=O)c1ccc(N3CCC(N4CCCCC4)CC3)cc1S2(=O)=O,-25%,-12%,?,89µM*,?
Cc1nc(N)sc1-c1csc(Nc2ncccn2)n1,?,3%,71µM*,?,-8%
Cc1ccc(C)c(S(=O)(=O)Nc2ccc(C(=O)NCC(c3ccco3)N3CCCCC3)cc2)c1 (stereo not drawn),-11%,-9%,-1%,11%,8%
Nc1ccc(N(CCO)CCO)cc1,8.9µM*,16%,16%,9%,11%
SMILES,USP1-UAF1 inh,EPAC1 agonist,EPAC2 antag,EPAC2 agonist,EPAC1 antagonist
C=Cc1ccc(Cn2nc(-c3ccccc3)ccc2=O)cc1,-15%,8%,22µM*,3%,-7%
O=C(O)c1ccccc1-c1c2cc(I)c(=O)c(I)c-2oc2c(I)c(O)c(I)cc12,22µM*,28µM*,169%,100µM*,129%
Cn1cccc1/C=C1\CCC/C(=C\c2cccn2C)C1=O,22µM*,100µM*,?,-21%,19%
CCCN(CCC)Cc1cc(=O)oc2cc(OC)c(Cl)cc12,.,-12%,?,0%,-3%
Cc1ccc(S(=O)(=O)Nc2ccccc2C(=O)Nc2nc(-c3ccc(F)cc3)cs2)cc1,-12%,9%,-24%,-2%,79µM*
COc1ccc2c(c1)CC/C(=C\C=C\c1ccccc1OC)C2=O,?,-4%,9%,-3%,4%
CC(=O)Nc1ccc(C2=NNC(=Nc3ccc(S(=O)(=O)N4CCOCC4)cc3)SC2)cc1,16µM*,12%,2%,7%,-3%
Nc1nnc(CC(=O)N/N=C/c2cccc([N+](=O)[O-])c2)s1,-18%,-3%,7%,5%,-4%
CCCOc1cccc(C2c3c(oc4cc(C)c(C)cc4c3=O)C(=O)N2CCCN2CCOCC2)c1 (stereo not drawn),-29%,.,.,.,.
Nc1ccc(-c2c3ccc(=O)cc-3oc3cc(O)ccc23)c(C(=O)O)c1,28µM*,100µM*,199%,126µM*,160%
CCOC(=O)C1=C(C)NC(C)=C(C(=O)OC)C1c1ccco1 (stereo not drawn),-7%,-13%,-19%,9%,-16%
CCc1ccc2c(c1)NC(=O)C2(C)Cc1ccccc1 (stereo not drawn),.,-9%,-23%,-4%,-4%
Cc1cc(NC(=O)CCC(=O)N(CC(=O)NCC2CCCO2)c2ccc(C)c(C)c2)no1 (stereo not drawn),-19%,-12%,21%,0%,-1%
Cn1cc(C(=O)C(=O)N2CCCCC2)c2ccccc21,-5%,40µM*,i,?,31%
CC(=O)c1ccc2c3c(cccc13)CC2,-20%,-1%,8%,0%,2%
COc1ccc(-c2csc(NC(=O)c3ccccc3F)n2)cc1,-21%,17%,3%,13%,-6%
COc1cc(/C=C/c2sc3ccccc3[n+]2CCCS(=O)(=O)[O-])ccc1O,25µM*,0%,?,0%,?
CC(C)C(=O)NC(c1ccccc1)c1cc([N+](=O)[O-])c2cccnc2c1O (stereo not drawn),-13%,18%,-12%,15%,56µM*
CCCCc1c(C(=O)O)cc(OC)cc1C(=O)O,-2%,6%,8%,-1%,10%
COC(=O)c1ccccc1NC1=C/C(=N\S(=O)(=O)c2ccc(C(=O)O)cc2)c2ccccc2C1=O,13µM*,6%,?,13%,40µM*
O=c1oc(Nc2ccccc2Cl)nc2ccccc12,-21%,-5%,8%,0%,-5%

# High-throughput results: PubChem BioAssay, National Center for Advancing Translational Sciences (NCATS)
